Assay [1] is described as follows: Wnt pathway potentiators raising nuclear beta-catenin – imaging, WNT3A-conditioned medium, mouse C2C12, NPC library, primary screen (AID 1117326; in the data active = nuclear beta-catenin stimulation mostly above about 4.2%, no sharp cut-off; inactive = mostly below about 10%). As to conditions: stronger effect = higher value.
Assay [2] can be described thus: stimulators of insulin release from INS-1E, primary screen, cell-based, 5 mM glucose, NPC library (AID 1117329;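 active = compound raises insulin release from rat beta cells at 5 mM glucose, no numeric limit stated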). As to conditions: rat INS-1E insulin secretion, at 10 µM, stronger effect = higher value.
The nature of assay [3]: growth inhibition of GSK3B-pretreated HCT116 cells – cell-based, CellTiter-Glo, 0.2 to 20 µM (AID 1117336;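 active = compounds lowering colon cancer cell viability after pretreatment blocking the GSK3B kinase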). As to conditions: HCT116 viability after GSK3B inhibitor, at 20 µM, stronger effect = higher value. For orientation: Cellular ATP, detected with luciferase, serves as a proxy for viable cell number.
A short description of assay [4]: inhibition of endothelial tube formation, primary screen, imaging, VEGF stimulated, CD31 staining, tube area, NPC library (AID 1117340;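 active = compound that reduces growth-factor-driven endothelial tube area in a mixed cell culture, no cutoff stated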). To be noted: VEGF-stimulated ADSC/ECFC co-culture, at 10 µM, stronger effect = higher value.
A short description of assay [5]: GLP1 release stimulators, primary, NCI-H716, NPC library (AID 1117341;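 active = compound raises GLP1 secretion from the human gut endocrine cells, with no numeric limit stated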). To be noted: NCI-H716 cells, at 10 µM, stronger effect = higher value.
Assay [6] is described as follows: HCT116 colon cancer cell growth inhibition, primary screen, CellTiter-Glo luminescence, NPC library (AID 1117342;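 active = compounds that lower survival of HCT116 colon cancer cells in the luminescence readout, no numeric limit stated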). As to conditions: at 20 µM (top of the series).
Assay [7] can be described thus: reduced SW480 viability measured with CellTiter-Glo, NPC library, primary (AID 1117343;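 active = compounds that lower viability of the colon cancer cells in the luminescence readout, with no numeric limit stated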). To be noted: CellTiter-Glo luminescence; at 20 µM (top of the series).
Assay [8] in a line: NPC library primary testing for decreased DLD-1 cell viability via CellTiter-Glo (AID 1117346;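 active = compounds that lower survival of DLD-1 colon cancer cells in the luminescence readout, no cutoff given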). To be noted: DLD-1 viability, CellTiter-Glo luminescence; at 20 µM (top of the series).
A short description of assay [9]: viability loss with induced miR-34 in A549 – imaging, A549 dox-inducible miR-34, nuclei and caspase counts, primary screen (AID 1347080;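 active = compounds whose cell count with miR-34 switched on is under 0.7 times the count with it off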). To be noted: A549 miR-34 inducible, Hoechst nuclei count, 48 h.
Assay [10] is described as follows: MELAS cybrid and Rieske KO viability enhancers – cell-based, MELAS cybrids, Rieske KO mouse fibroblasts, CellTiter-Glo, primary screen (AID 1508586;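 active = mean z-score across replicates of 1.96 or higher in either the MELAS or the Rieske mutant cell line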;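 also: z relative to plate mean and SD of compound and empty wells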). As to conditions: low glucose.
The target of assay [11] is NAD(+) hydrolase SARM1 (Homo sapiens) (UniProt Q6SZW1). Kind of assay: blocking NAD cleavage by SARM1 SAM-TIR – cell lysate, NAD-Glo luminescence (AID 1508614;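 active = compound whose remaining NAD level is above about 45 nM, limit read from the data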;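 also: higher remaining NAD means stronger inhibition of SARM1 NADase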). As to conditions: SAM-TIR HEK293T lysate NADase, at 1 µM, stronger effect = higher value.
NAD(+) hydrolase SARM1 (Homo sapiens), sequence (Q6SZW1 whole entry, looked up): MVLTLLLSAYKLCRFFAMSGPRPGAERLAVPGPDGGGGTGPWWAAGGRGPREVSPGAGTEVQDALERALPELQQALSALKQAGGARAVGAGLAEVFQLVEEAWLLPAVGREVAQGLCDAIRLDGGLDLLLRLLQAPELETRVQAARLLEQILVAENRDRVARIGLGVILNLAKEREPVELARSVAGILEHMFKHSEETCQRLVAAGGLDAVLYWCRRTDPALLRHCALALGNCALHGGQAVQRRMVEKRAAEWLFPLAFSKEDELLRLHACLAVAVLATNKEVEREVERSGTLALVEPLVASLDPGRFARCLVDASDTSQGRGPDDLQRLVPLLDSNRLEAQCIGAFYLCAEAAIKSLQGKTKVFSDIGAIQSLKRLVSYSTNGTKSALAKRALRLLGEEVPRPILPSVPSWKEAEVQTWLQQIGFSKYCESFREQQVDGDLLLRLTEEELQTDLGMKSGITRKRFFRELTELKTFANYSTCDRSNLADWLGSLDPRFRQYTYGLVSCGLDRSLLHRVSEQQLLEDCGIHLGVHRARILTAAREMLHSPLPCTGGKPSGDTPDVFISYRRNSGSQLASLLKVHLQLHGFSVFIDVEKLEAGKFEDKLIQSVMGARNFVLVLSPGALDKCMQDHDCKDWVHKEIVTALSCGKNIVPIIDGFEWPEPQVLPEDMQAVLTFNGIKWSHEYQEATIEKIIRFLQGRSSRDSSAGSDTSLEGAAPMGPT
The nature of assay [12]: compounds altering viability of human ES cells (AID 493140; call rule not given here;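 also: cells exposed to compounds for four days before counting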). To be noted: human embryonic stem cell survival screen; stronger effect = higher value.
The nature of assay [13]: P. berghei load reduction in hepatocytes – cell-based, HepG2, luciferase luminescence, HepG2 viability, primary screen (AID 624349).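 Also: 100% = mean of DMSO negative control wells on the same plate.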 To be noted: P. berghei liver stage in HepG2, luciferase luminescence, concentration not given here; parasite load remaining: stronger effect = lower value; viability: measured here: HepG2 viability without parasites.
[14] abbreviates: measured here: relative caspase fold change +Dox/-Dox.
The mark [15] stands for this setting: measured here: total cells with miR-34 induction, stronger effect = lower value.
[16] abbreviates: measured here: total cells without miR-34 induction.
Where [17] appears, read: MELAS cybrid survival, CellTiter-Glo 48 h, stronger effect = higher value.
Setting [18] is: Rieske KO mouse fibroblast survival, CellTiter-Glo 72 h.

Values joined by “and” are separate entries in the source; they are usually repeats but may differ in a detail not shown here. Equal entries are not always repeated. Active and inactive are the calls of the source. Rule as the data show it, unless noted: active = parasite load remaining mostly below about 12% (no sharp cut-off); inactive = mostly above about 10%.

From PubChem BioAssay come the findings set out here.

Turning to `CCCCCCCCCCCC[N+](C)(C)CCOc1ccccc1`, the nuclear beta-catenin stimulation in [1] (at 10 µM) is 20.4% (inactive); in [1] (stimulation, at 2 µM), 0.6%. Moreover, the insulin secretion stimulation in assay [2] is 5.9% (inactive). The viability decrease in assay [3] is 110% (active). For the same compound, in assay [4], the tube area decrease was 111% (active). The GLP1 secretion stimulation in assay [5] was 67% (active). In assay [6], the inhibition of viability is 112% (active). The viability decrease (inhibition) in [7] was 134% (active); in assay [8], 101% (active). Also, the fold change was 0.988 (inactive) in assay [9] (stronger effect = lower value, cell number ratio, induced over uninduced) and 0.958 in assay [9] (setting [14]). For the same compound, the results for the cell count in [9] (setting [15]) and in assay [9] (setting [16]) were 6790 and 6870, respectively. Further, the z-score is -0.488 (inactive) in [10] (setting [17]) and -0.197 in [10] (setting [18]).

Take `CC(C)(O)C(Cl)(Cl)Cl`: the nuclear beta-catenin stimulation is -0.2% (inactive) in assay [1] (at 10 µM) and 0.8% in [1] (stimulation, at 2 µM). Moreover, the insulin secretion stimulation in assay [2] was -2.2% (inactive). For the same compound, the viability decrease in assay [3] was -5.6% (inactive). In addition, the tube area decrease in [4] was 1.4% (inactive). Also, the GLP1 secretion stimulation in [5] is 1.1% (inactive). In addition, the inhibition of viability in assay [6] is 4.4% (inactive). Also, the results for the viability decrease (inhibition) in assay [7] and in assay [8] were 14% (inactive) and 6.7% (inactive), respectively. Moreover, the fold change was 0.973 (inactive) in [9] (stronger effect = lower value) and 0.817 in [9] (setting [14]). Also, the cell count in [9] (setting [15]) came to 7820; in assay [9] (setting [16]), 8030. In addition, in [11], the remaining NAD is 10 nM (inactive).

Regarding `CC(=O)OCC1=C(C(=O)O)N2C(=O)[C@@H](N)[C@H]2SC1`, the survival in assay [12] was 9.33 (inactive). Also, in assay [13], the parasite load remaining was 107% (inactive) and 94.3% (inactive). Further, the viability in [13] was 91.6% and 74.9%. For the same compound, the nuclear beta-catenin stimulation in assay [1] (at 10 µM) is -0.8% (inactive); in assay [1] (stimulation, at 2 µM), 0.2%. Further, in [2], the insulin secretion stimulation was -2.9% (inactive). In addition, the viability decrease in [3] is 27.2% (inactive). In addition, in [4], the tube area decrease was 10.2% (inactive). Moreover, the GLP1 secretion stimulation in assay [5] was 1.9% (inactive). The inhibition of viability in assay [6] is -5.2% (inactive). Moreover, the viability decrease (inhibition) is 82.6% (active) in [7] and 29.3% (inactive) in [8]. Also, the values for the fold change in assay [9] (stronger effect = lower value) and in [9] (setting [14]) were 0.918 (inactive) and 1.55, respectively. Besides, the cell count in [9] (setting [15]) turned out to be 8570; in assay [9] (setting [16]), 9340. Moreover, the z-score in assay [10] (setting [17]) is 0.366 (inactive); in assay [10] (setting [18]) it was -0.158.

With `OC(c1ccccc1)(c1ccccc1)C1CCNCC1`, the survival in assay [12] was 34.8 (inactive). Besides, in assay [13], the parasite load remaining was 42.4% (inactive) and 92.2% (inactive). Also, the viability in assay [13] is 47.4% and 92.3%. The nuclear beta-catenin stimulation was -0.1% (inactive) in assay [1] (at 10 µM) and 0.4% in [1] (stimulation, at 2 µM). The insulin secretion stimulation in [2] is 17.4% (inactive). Also, in [3], the viability decrease was -5.8% (inactive). The tube area decrease in assay [4] is 27.7% (inactive). Further, the GLP1 secretion stimulation in [5] was 0.1% (inactive). For the same compound, in assay [6], the inhibition of viability was -10.1% (inactive). Also, the viability decrease (inhibition) is 117% (active) in assay [7] and 2.9% (inactive) in assay [8]. Further, the fold change was 0.979 (inactive) and 0.871 (inactive) in [9] (stronger effect = lower value); 1.21 and 1 in assay [9] (setting [14]). Further, the cell count in [9] (setting [15]) was 8990 and 7950; in assay [9] (setting [16]), 9180 and 9130. The z-score in assay [10] (setting [17]) is -0.109 (inactive) and -0.124 (inactive); in [10] (setting [18]) it was -0.152 and 0.513.

As to `O=C(CCCN1CCC(n2c(=O)[nH]c3ccccc32)CC1)c1ccc(F)cc1`, the survival in [12] was 11.5 (inactive). In addition, the parasite load remaining in [13] is -5.69% (inactive) and 52.9% (inactive). The viability in [13] was 105% and 74.8%. The nuclear beta-catenin stimulation in [1] (at 10 µM) is 4.7% (inactive); in assay [1] (stimulation, at 2 µM) it was 3%. The insulin secretion stimulation in assay [2] was 0.7% (inactive). In addition, the viability decrease in [3] was -40.8% (inactive). The tube area decrease in assay [4] was 8% (inactive). Further, the GLP1 secretion stimulation in [5] is 2.9% (inactive). Moreover, the inhibition of viability in assay [6] is 19.9% (inactive). Besides, the figures for the viability decrease (inhibition) in assay [7] and in assay [8] were 29.4% (inactive) and 2.6% (inactive), respectively. The fold change in assay [9] (stronger effect = lower value) is 0.825 (inactive); in assay [9] (setting [14]), 1.64. Also, the cell count in assay [9] (setting [15]) stood at 7580; in assay [9] (setting [16]) it was 9190. The z-score in assay [10] (setting [17]) was 0.0917 (inactive); in assay [10] (setting [18]), -0.147.

Usually viability stands for a read-out of living cells in per cent, often relative to untreated cells.
